Data on 22 compounds can be found in PubChem BioAssay (EPA / NIEHS).

Several values for one entry are separate records, joined by “and”; a condition that tells them apart may be missing. Equal values may be shown once. Results filed as inconclusive are left out. The source holds several records for some structures; these can differ, active in one and inactive in another. Activity calls are given as the source filed them. The calls were made as follows, unless noted: active = hit-call score of the fitted dose curve at least 0.9, where 1 is the maximum; inconclusive = response in the unintended direction; inactive = score below 0.9.

In experiment [1] the target is human Norepinephrine Transporter (NET), SLC6A2 (gene 6530) (UniProt P23975). As to the kind of experiment: NVS_TR_hNET: NovaScreen (NVS) Transporter Assay for human Norepinephrine Transporter (NET) (AID 2283377).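 As to AC50: displacement of radioligand from human NET seen as loss of scintillation signal.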 In a few lines:
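Cell-free radioligand binding using CHO-derived membrane protein expressing human NET, read by filter scintillation counting 1 h after dosing; loss of signal vs DMSO. Initial duplicate screen at 25 uM, actives retested in concentration series.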

In experiment [2] the target is Estrogen receptor beta (Homo sapiens) (UniProt Q92731). As to the kind of experiment: OT_ER_ERbERb_1440: Odyssey Thera (OT) 24-hour HEK293T Protein-Complementation Assay for Estrogen Receptor-beta/-beta Homodimer (AID 2283380).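 Also: scored as signal increase over DMSO baseline for both agonists and antagonists.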 In a few lines: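 HEK293T cells stably expressing ER beta LBD (aa 310-547) homodimer fragment-complementation reporter, dosed 24 h. Cells formaldehyde-fixed, Draq5-stained; gain in nuclear (agonist) or nuclear plus cytoplasmic (antagonist) fluorescence versus DMSO read by laser scanning cytometry.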

Experiment [3] addresses Estrogen receptor (Homo sapiens) (UniProt P03372). As to the kind of experiment: OT_ERa_GFPERaERE_0480: Odyssey Thera (OT) 8-hour HeLa Transcription Induction Assay for Estrogen Receptor (AID 2283381; active = hit-call score of the fitted dose curve at least 0.9, where 1 is the maximum; inactive = score below 0.9). In a few lines: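 HeLa cells expressing GFP reporter under estrogen response element, imaged 8 h after dosing. GFP induction quantified by high-content fluorescence microscopy image analysis; gain of signal fitted versus DMSO.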

For experiment [4] the target is unchanged. As to the kind of experiment: OT_ERa_GFPERaERE_0120: Odyssey Thera (OT) 2-hour HeLa Transcription Induction Assay for Estrogen Receptor (AID 2283382). In outline:
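HeLa cells were dosed for 2 h, then GFP reporter induction was quantified by fluorescence microscopy with high-content image analysis. Gain of signal fitted against DMSO baseline.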

Experiment [5] addresses Retinoic acid receptor RXR-alpha (Homo sapiens) (UniProt P19793). As to the kind of experiment: OT_NURR1_NURR1RXRa_0480: Odyssey Thera (OT) 8-hour HEK293T Protein Complementation Assay for Nurr1/retinoid X receptor (RXR) (AID 2283385). In outline:
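HEK293T cells expressing Nurr1 and RXRα fused to reporter fragments (protein-fragment complementation); fluorescence measured 8 h after dosing. Gain of signal fitted relative to DMSO.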

For experiment [6] the target is unchanged. As to the kind of experiment: OT_NURR1_NURR1RXRa_1440: Odyssey Thera (OT) 24-hour HEK293T Protein Complementation Assay for Nurr1/retinoid X receptor (RXR) (AID 2283386). In a few lines:
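HEK293T protein-fragment complementation of Nurr1 and RXRα fused to reporter fragments; compounds 24 h. Fluorescence gain from reconstituted reporter fitted versus DMSO.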

Experiment [7] has as its target Norway rat Vesicular Monoamine Transporter (VMAT2), neurotransmitter transporter, Slc18a2 (gene 25549) (UniProt Q01827). As to the kind of experiment: NVS_TR_rVMAT2: NovaScreen (NVS) Transporter Assay for Norway rat Vesicular Monoamine Transporter (VMAT2), neurotransmitter transporter (AID 2283376).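 Also: actives lower the bound radioligand signal below the DMSO level.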 In outline: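 Radioligand displacement binding on rat forebrain tissue preparation, filter-based scintillation read-out 1 hour after dosing. Primary screen in duplicate at 25 uM, then concentration series for actives; loss of signal versus DMSO.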

Experiment [8] deals with Bile acid receptor (Homo sapiens) (UniProt Q96RI1). As to the kind of experiment: OT_FXR_FXRSRC1_1440: Odyssey Thera (OT) 24-hour HEK293T Protein-Complementation Assay for Farnesoid X receptor/SRC-1 Co-activator (AID 2283384). In outline: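 HEK293T cells, 24 h after chemical dosing. FXR–SRC-1 coactivator interaction read as fluorescence from protein-fragment complementation of a split reporter. Gain of signal fitted against DMSO baseline.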

Experiment [9] has as its target Agonist Androgen Response Element (ARE), AR (gene 367) (UniProt P10275). As to the kind of experiment: OT_AR_ARELUC_AG_1440: Odyssey Thera (OT) 24-hour CHO-K1 Luciferase Assay for Agonist Androgen Response Element (ARE) (AID 2283379). In outline: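 CHO-K1 cells carrying an ARE-driven luciferase reporter were exposed to compounds for 24 h. Luminescence was then read after adding a D-luciferin/ATP mix, and activity was scored as a gain in signal over DMSO vehicle.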

For experiment [10], the target named is mouse Estrogen Receptor alpha (Era), Esr1 (gene 13982) (UniProt P19785). As to the kind of experiment: NVS_NR_mERa: NovaScreen (NVS) Nuclear Receptor Binding Assay for mouse Estrogen Receptor alpha (Era) (AID 2283378).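 Also: hit means loss of bound radioligand signal relative to DMSO.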 In a few lines: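 Cell-free radioligand competitive displacement binding, read by filter-based scintillation counting 18 h after dosing. Primary screen run in duplicate at 25 uM, actives retested in concentration series; loss of signal versus DMSO.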
Sequence of mouse Estrogen Receptor alpha (Era), Esr1 (gene 13982) (P19785 whole entry, looked up): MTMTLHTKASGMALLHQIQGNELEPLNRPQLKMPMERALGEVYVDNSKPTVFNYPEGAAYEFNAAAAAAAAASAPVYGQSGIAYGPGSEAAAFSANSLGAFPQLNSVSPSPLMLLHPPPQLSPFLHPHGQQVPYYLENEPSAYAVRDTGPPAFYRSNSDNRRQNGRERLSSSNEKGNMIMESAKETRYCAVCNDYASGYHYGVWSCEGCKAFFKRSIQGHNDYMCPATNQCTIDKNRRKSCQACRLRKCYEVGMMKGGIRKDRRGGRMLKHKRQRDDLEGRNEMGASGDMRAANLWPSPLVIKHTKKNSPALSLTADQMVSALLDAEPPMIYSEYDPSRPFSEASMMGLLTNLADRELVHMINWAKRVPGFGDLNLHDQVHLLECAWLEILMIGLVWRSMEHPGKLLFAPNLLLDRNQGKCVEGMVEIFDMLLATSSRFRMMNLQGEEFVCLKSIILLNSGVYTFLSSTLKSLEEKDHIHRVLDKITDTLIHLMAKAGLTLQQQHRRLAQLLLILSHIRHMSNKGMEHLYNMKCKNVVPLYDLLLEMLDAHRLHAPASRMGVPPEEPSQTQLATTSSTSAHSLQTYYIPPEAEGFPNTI

Sequence of Norway rat Vesicular Monoamine Transporter (VMAT2), neurotransmitter transporter, Slc18a2 (gene 25549) (Q01827 whole entry, looked up): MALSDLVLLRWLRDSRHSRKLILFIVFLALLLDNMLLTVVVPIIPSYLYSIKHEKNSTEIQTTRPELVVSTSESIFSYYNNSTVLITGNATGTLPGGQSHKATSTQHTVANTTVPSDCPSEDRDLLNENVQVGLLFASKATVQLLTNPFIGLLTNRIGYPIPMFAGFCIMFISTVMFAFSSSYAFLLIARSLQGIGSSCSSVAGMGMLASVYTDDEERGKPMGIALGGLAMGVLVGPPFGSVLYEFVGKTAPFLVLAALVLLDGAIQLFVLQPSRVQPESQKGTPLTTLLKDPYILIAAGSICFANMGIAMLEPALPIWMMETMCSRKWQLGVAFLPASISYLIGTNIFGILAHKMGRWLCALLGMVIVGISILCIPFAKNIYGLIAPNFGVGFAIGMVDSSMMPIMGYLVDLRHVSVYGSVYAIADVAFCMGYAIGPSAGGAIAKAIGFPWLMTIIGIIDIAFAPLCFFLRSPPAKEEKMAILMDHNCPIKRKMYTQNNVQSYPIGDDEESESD
Sequence of Agonist Androgen Response Element (ARE), AR (gene 367) (P10275 whole entry, looked up): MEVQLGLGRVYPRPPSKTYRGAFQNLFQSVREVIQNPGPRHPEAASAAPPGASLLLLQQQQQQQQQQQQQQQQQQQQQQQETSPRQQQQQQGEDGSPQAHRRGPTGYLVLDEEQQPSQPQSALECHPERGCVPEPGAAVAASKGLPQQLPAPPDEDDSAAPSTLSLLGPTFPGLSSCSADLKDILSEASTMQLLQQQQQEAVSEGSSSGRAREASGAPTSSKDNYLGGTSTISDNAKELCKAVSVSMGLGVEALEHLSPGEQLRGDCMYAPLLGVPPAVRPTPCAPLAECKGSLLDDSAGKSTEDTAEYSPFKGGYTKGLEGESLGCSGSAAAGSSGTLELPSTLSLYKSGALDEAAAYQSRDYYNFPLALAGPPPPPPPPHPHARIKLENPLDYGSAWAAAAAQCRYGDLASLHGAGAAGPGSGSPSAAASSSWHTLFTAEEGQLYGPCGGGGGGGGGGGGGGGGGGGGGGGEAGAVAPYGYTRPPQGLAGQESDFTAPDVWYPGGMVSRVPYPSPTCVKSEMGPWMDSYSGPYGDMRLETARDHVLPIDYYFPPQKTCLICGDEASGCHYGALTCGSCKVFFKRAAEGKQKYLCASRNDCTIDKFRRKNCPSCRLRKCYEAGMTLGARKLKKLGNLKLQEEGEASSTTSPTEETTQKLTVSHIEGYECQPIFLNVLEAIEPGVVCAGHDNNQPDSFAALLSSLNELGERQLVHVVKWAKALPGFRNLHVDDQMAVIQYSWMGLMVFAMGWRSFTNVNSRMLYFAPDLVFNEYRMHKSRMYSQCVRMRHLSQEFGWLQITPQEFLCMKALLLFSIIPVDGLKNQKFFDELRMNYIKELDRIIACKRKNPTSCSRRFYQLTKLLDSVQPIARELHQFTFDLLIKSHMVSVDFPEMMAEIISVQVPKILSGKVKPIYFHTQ
Sequence of Estrogen receptor (Homo sapiens) (P03372 whole entry, looked up): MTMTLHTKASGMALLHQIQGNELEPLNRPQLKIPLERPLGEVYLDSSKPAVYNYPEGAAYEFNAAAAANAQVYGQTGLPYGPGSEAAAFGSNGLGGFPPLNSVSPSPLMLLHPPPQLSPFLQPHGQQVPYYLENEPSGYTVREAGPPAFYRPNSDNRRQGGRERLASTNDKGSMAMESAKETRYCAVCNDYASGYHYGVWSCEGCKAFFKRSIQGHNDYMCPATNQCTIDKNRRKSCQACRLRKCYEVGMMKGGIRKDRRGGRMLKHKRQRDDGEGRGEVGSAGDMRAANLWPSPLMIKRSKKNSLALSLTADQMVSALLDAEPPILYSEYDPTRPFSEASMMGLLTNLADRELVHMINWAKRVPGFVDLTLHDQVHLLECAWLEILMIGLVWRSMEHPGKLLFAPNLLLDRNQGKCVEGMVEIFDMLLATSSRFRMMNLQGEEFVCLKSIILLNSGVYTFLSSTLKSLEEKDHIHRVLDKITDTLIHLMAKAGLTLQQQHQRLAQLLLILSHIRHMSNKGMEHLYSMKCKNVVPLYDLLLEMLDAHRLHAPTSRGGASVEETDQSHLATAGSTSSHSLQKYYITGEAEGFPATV
Sequence of Retinoic acid receptor RXR-alpha (Homo sapiens) (P19793 whole entry, looked up, the tested form may be a part): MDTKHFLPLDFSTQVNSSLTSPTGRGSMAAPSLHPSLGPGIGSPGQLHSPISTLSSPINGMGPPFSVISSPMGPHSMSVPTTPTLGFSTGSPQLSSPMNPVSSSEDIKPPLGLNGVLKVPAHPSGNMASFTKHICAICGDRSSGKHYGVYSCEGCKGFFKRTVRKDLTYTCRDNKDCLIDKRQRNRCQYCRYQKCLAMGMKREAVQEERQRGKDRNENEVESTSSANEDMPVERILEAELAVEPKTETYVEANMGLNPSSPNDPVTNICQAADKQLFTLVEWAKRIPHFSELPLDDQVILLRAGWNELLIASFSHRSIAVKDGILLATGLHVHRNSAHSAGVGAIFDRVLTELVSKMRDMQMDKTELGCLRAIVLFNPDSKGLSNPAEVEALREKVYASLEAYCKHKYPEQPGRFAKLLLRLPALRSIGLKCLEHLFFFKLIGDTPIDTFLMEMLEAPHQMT
Sequence of Estrogen receptor beta (Homo sapiens) (Q92731 whole entry, looked up, the tested form may be a part): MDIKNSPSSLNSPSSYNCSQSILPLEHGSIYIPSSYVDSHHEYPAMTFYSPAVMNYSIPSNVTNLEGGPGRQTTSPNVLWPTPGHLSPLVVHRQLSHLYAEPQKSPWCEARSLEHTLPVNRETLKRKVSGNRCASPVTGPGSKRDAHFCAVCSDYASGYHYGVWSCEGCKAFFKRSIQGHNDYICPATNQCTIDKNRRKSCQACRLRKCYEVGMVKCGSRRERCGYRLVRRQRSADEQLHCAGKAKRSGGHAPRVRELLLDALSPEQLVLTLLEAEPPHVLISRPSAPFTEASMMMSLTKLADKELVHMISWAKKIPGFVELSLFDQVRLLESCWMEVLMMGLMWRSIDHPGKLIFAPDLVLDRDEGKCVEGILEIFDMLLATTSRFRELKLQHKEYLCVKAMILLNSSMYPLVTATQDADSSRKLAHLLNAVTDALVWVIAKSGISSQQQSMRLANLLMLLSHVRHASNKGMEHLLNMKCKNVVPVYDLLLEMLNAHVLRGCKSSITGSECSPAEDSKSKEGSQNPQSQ
Sequence of human Norepinephrine Transporter (NET), SLC6A2 (gene 6530) (P23975 whole entry, looked up): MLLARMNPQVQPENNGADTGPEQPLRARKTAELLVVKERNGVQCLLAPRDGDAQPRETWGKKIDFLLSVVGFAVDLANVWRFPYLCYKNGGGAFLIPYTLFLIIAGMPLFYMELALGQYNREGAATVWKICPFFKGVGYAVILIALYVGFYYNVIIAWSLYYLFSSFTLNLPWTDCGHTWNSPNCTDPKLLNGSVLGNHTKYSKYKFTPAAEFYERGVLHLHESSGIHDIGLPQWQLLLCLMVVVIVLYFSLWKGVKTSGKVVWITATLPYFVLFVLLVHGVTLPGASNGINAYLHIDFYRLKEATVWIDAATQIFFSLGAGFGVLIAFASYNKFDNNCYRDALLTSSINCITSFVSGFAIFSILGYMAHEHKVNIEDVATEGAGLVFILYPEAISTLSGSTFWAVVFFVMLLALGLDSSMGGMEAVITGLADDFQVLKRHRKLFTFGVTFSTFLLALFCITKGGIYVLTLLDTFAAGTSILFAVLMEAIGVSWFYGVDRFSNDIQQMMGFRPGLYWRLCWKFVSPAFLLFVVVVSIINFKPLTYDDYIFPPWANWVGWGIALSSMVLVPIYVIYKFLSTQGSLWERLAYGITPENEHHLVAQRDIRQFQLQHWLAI
Sequence of Bile acid receptor (Homo sapiens) (Q96RI1 whole entry, looked up, the tested form may be a part): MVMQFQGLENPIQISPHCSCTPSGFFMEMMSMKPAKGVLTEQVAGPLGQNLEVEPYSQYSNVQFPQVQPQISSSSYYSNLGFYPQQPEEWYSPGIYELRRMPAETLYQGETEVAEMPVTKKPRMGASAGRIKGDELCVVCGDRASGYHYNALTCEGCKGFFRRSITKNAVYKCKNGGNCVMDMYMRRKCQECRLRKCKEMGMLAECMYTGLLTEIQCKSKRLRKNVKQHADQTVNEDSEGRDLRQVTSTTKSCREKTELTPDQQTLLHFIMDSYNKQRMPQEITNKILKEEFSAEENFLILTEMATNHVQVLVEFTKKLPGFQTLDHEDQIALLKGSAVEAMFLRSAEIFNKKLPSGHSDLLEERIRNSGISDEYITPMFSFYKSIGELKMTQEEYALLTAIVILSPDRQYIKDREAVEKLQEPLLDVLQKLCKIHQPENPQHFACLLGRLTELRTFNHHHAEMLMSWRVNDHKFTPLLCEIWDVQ

As to `Oc1ccccc1-c1ccccc1`, the AC50 in experiment [1] was 15 µM (active). For the same compound, the call in experiment [2], in experiment [3], in [4], in experiment [5] and in experiment [6] was inactive.

As for `CCCCC(CC)COC(=O)c1ccccc1C(=O)OCC(CC)CCCC` (stereo not drawn), the outcome in experiment [7], in experiment [2], in experiment [3], in experiment [4], in [8] and in experiment [5] was inactive. Also, the outcome in [6] was inactive.

Turning to `O=C(Nc1ccccc1)Nc1ccnc(Cl)c1`, the AC50 in [7] is 6.12 µM (active). The call in [9], in experiment [3], in experiment [4] and in experiment [8] was inactive.

On to `COC(=O)c1ccccc1C(=O)OC`, for which the compound was classed as inactive in experiment [10], in experiment [2], in [3], in [4], in [8] and in [5]. Besides, the compound was classed as inactive in experiment [6].

Regarding `Cc1cc(Cl)ccc1OCC(=O)O`, in [9], the AC50 was 24 µM (active). Further, the compound was called inactive in experiment [9], in experiment [3], in experiment [4], in experiment [5] and in [6].

With `CS/C(C)=N/OC(=O)N(C)SN(C)C(=O)O/N=C(\C)SC`, the compound was classed as inactive in experiment [9], in [2], in experiment [4] and in [8]. The AC50 in [3] is 93.3 µM (active).

On to `N#CC(CCc1ccc(Cl)cc1)(Cn1cncn1)c1ccccc1` (stereo not drawn), for which the compound was classed as inactive in experiment [9], in experiment [2], in experiment [3] and in [4].

For the compound `CCOC(=O)C(Cl)Cc1cc(-n2nc(C)n(C(F)F)c2=O)c(F)cc1Cl` (stereo not drawn), the outcome in experiment [7], in [3], in experiment [4], in experiment [8], in experiment [5] and in experiment [6] was inactive. Also, the AC50 in experiment [5] is 12.7 µM (active).

Take `CC(C)Oc1cc(-n2nc(C(C)(C)C)oc2=O)c(Cl)cc1Cl`: the result in experiment [9], in experiment [2], in [3], in experiment [4], in experiment [5] and in experiment [6] was inactive. In addition, the figures for the AC50 in experiment [8], in experiment [5] and in experiment [6] were 58.7 µM (active), 50 µM (active) and 74.7 µM (active), respectively.

Take `CCCCOC(=O)c1ccccc1C(=O)OCCCC`: the AC50 in experiment [10] was 25 µM (active); in experiment [2], 33.4 µM (active) and 37.5 µM (active) and 31.9 µM (active); in experiment [3], 34.7 µM (active) and 31.9 µM (active) and 23.8 µM (active); in experiment [4], 30.6 µM (active) and 20.8 µM (active) and 24.9 µM (active). For the same compound, the result in [10], in [5] and in experiment [6] was inactive.

As to `CC1=C(C(=O)Nc2ccccc2)SCCO1`, in experiment [1], the AC50 is 11.6 µM (active). Moreover, the result in [9], in experiment [2], in [3], in [4], in experiment [8] and in [5] was inactive. For the same compound, in [6], the outcome was inactive.

As to `COc1ccc(C(c2ccc(OC)cc2)C(Cl)(Cl)Cl)cc1`, the compound was classed as inactive in experiment [7], in [1], in experiment [5] and in experiment [6]. The AC50 in experiment [10] is 3.48 µM (active); in experiment [2], 4.01 µM (active) and 3.74 µM (active) and 3.97 µM (active); in [3] it was 3.09 µM (active) and 3.24 µM (active) and 3.47 µM (active); in [4], 2.7 µM (active) and 2.88 µM (active) and 2.66 µM (active); in experiment [8], 30.4 µM (active) and 35.6 µM (active) and 28.4 µM (active); in experiment [5], 66 µM (active).

`C=CCC1=C(C)C(OC(=O)C2C(C=C(C)C)C2(C)C)CC1=O` (stereo not drawn): the compound was classed as inactive in experiment [1], in experiment [10], in [3], in experiment [4], in experiment [5] and in experiment [6]. Besides, the AC50 in experiment [8] was 75 µM (active); in experiment [5] it was 31.2 µM (active) and 33.1 µM (active); in experiment [6], 84.5 µM (active) and 83.5 µM (active).

Turning to `CCOC(=O)CC(SP(=S)(OC)OC)C(=O)OCC` (stereo not drawn), the compound was called inactive in experiment [9], in experiment [3] and in experiment [4].

Consider `C=CC1(C)OC(=O)N(c2cc(Cl)cc(Cl)c2)C1=O` (stereo not drawn), for which the AC50 in [10] is 10.1 µM (active); in experiment [4], 50 µM (active); in [8], 34.2 µM (active). Moreover, the call in experiment [10], in experiment [2], in [3], in [4], in experiment [8] and in experiment [5] was inactive. In addition, in experiment [6], the outcome was inactive.

As to `CO/C=C(/C(=O)OC)c1ccccc1Oc1cc(Oc2ccccc2C#N)ncn1`, the compound was classed as inactive in experiment [9], in [2], in experiment [3], in experiment [4] and in experiment [5].

Regarding `CON(C)C(=O)Nc1ccc(Cl)c(Cl)c1`, the AC50 in [1] was 25 µM (active). For the same compound, the result in experiment [1], in experiment [10], in experiment [3], in experiment [4], in [5] and in [6] was inactive.

`CCCCNC(=O)n1c(NC(=O)OC)nc2ccccc21`: the call in experiment [9], in experiment [2], in experiment [3], in experiment [4] and in experiment [8] was inactive.

For `CCCCNC(=O)OCC#CI`, the AC50 is 1.59 µM (active) and 4.96 µM (active) in experiment [7]; 9.04 µM (active) and 9.55 µM (active) in [1]; 86.8 µM (active) in [3]; 12.1 µM (active) in [4]; 11.4 µM (active) in [5]; 11.7 µM (active) in [6]. Further, the compound was called inactive in [10] and in experiment [2].

For the compound `N#Cc1nn(-c2c(Cl)cc(C(F)(F)F)cc2Cl)c(N)c1S(=O)C(F)(F)F` (stereo not drawn), the outcome in experiment [9], in experiment [2], in [3], in [4], in experiment [5] and in [6] was inactive. In addition, the AC50 in experiment [8] is 33 µM (active).

In the case of `Cc1ccc(-c2c(Cl)nc(C#N)n2S(=O)(=O)N(C)C)cc1`, the result in experiment [9], in [2], in [3], in experiment [4], in experiment [8] and in experiment [5] was inactive. Moreover, the result in [6] was inactive.

With `CC1COC(Cn2cncn2)(c2ccc(Oc3ccc(Cl)cc3)cc2Cl)O1` (stereo not drawn), the result in experiment [7], in [2], in experiment [3] and in experiment [4] was inactive. The AC50 in [1] is 12 µM (active); in experiment [5], 11.4 µM (active).

A word on the AC50: it is the concentration at which the activity in the assay is half-maximal.
